# The entries come from a sample that favours hits as a whole.
# Pf apPOL inh – Pf-apPOL DNA polymerase inhibition | inhibition, % at 10 µM | Recombinant Pf-apPOL, molecular beacon fluorescence, 1.5 h | 0.25% of 210,000 active | AID 1794808
# mHTT CaM bind – mHTT-calmodulin interaction abrogation; P42858; inhibition, % at 15 µM; AlphaScreen His-mHTT/GST-CaM binding, luminescence; 3.6% of 190,000 active;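 further: 0% = both proteins with DMSO and 100% = one protein alone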
# Active calls of the source: *; · = no result given. No stated cut-off is given here; in the data, active means inhibition above about 50%; inactive means the rest.
SMILES,Pf apPOL inh,mHTT CaM bind
CCNC(=O)C1Cc2ccccc2N2CCN(c3cc(Cl)ccc3OC)CC12 (configuration not stated),-0.6,22.2
CCc1nnc(NC(=O)c2cc(OC)c(OC)c(OC)c2)s1,0.6,1.0
COc1ccc(CCNC(=O)c2nc(-c3cccc(F)c3)n3c2CCCCC3)cc1OC,4.7,50.6*
COCCNC(=O)C(C)C1CCN(S(=O)(=O)c2cccs2)CC1 (configuration not stated),2.2,-4.7
CC(=O)N1CCc2[nH]c3ccc(C(=O)NCc4ccc(N5CCOCC5)cc4)cc3c2C1,-3.4,55.5*
CCCc1ccc(OCC(O)CN2CCCC2)cc1 (configuration not stated),-1.4,-3.0

# Source: PubChem BioAssay
